Results on 61 sequences are retold here after the supplement of paper PMC11417369.

± gives the standard deviation of the averaged measurements. The full ranking holds about 25,000 sequences; the median of “ln(normalized median fluorescence intensity)” is about 7.9, and the highest 2% start at about 11. This is one part of a sample in which the highest values are shown more often than they occur.

For the assay, the system named is PfAP2-I AP2 domain 3 (GST-tagged). Kind of assay: gcPBM binding intensity (ln(normalized median fluorescence intensity)); higher = stronger DNA binding. Put shortly: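 The highest Masliner-normalised natural-log median intensity across replicate spots of either probe orientation is reported as binding intensity. GST-tagged P. falciparum DNA-binding domains expressed in E. coli were applied for 1 h to an Agilent 4 × 180k array of primer-extended double-stranded 36-bp intergenic genomic probes plus negative controls, and bound protein was detected with Alexa488 anti-GST antibody and scanned at 488 nm.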
Turning to “TTAATTATTATATAAGTGCAATAATAAAAAGTTGTA [GTGCAC_site9552]”, the “gcPBM binding intensity (ln)” value stood at 10.7 ± 0.76.

Regarding “TCCTTTATTTTTAAAGTGCATATACATGTACATTAT [GTGCAC_site9445]”, the “gcPBM binding intensity (ln)” value was 9.675 ± 0.078.

Take “TTTATTTATATAATTACACACATATATACGCAAATG [CACACA_site2794]”: the “gcPBM binding intensity (ln)” value worked out at 7.78 ± 0.31.

On to “CAAGCACAGAAACACACACACACACCGACACAGACA [CACACA_site4359]”, for which the “gcPBM binding intensity (ln)” value stood at 8.11 ± 0.24.

As for “ATTATATATATGTGCACACAAAAGATATATATATAT [CACACA_site5205]”, the “gcPBM binding intensity (ln)” value was 10.2 ± 0.13.

In the case of “TATTCAATACTTAATGCACACAATAAAAAAAATATG [CACACA_site2467]”, the “gcPBM binding intensity (ln)” value is 10.9 ± 0.71.

For “TCAACACACGTGGAATGTACTTTAGTATAAGAATTC [XGTACX_site7842]”, the “gcPBM binding intensity (ln)” value came out at 7.74 ± 0.64.

Consider ATATATATATATATAGTGCATAATGTTTTAATAGAT, for which the “gcPBM binding intensity (ln)” value was found to be 11 ± 0.33.

With “ATTATGCACCAACACACACACACACTCCTAAAAAAT [CACACA_site8822]”, the “gcPBM binding intensity (ln)” value is 11.4 ± 0.95.

As to “TATATATTAATATTTACACACATGCGCACCCATAAA [CACACA_site2410]”, the “gcPBM binding intensity (ln)” value turned out to be 9.86 ± 0.57.

Consider “GTTATAATTGAACTAGTGCATAAATATATTTTAATT [GTGCAC_site9851]”, for which the “gcPBM binding intensity (ln)” value turned out to be 11.1 ± 0.45.

For “AAGAAAGACATTACGTGTACCAAACAACCTACCAAC [XGTACX_site4219]”, the “gcPBM binding intensity (ln)” value was 8.22 ± 0.25.

For “ACTCTCTTATATTAAACACACATATTTATAGGTATA [CACACA_site7302]”, the “gcPBM binding intensity (ln)” value came to 8.07 ± 0.45.

Turning to “ATATAATATTTATATGCACACTTTTCTATATATAAG [CACACA_site6100]”, the “gcPBM binding intensity (ln)” value was 9.77 ± 0.15.

“TATGTATATATTTGTGCACACCAAAGTTTGATTTTA [CACACA_site1861]”: the “gcPBM binding intensity (ln)” value stood at 10.71 ± 0.014.

Consider “ACTACAAGGCAATACAGTACATATAAATGTCATAAT [XGTACX_site8468]”, for which the “gcPBM binding intensity (ln)” value stood at 7.85 ± 0.45.

Regarding “TCCTTATATTTGCACACACACACAAGAAAATGAAAA [CACACA_site6613]”, the “gcPBM binding intensity (ln)” value came to 10.3 ± 0.54.

Regarding “AGCAATTTGGGGTGTACACACACCTTATTTAAATTA [CACACA_site1157]”, the “gcPBM binding intensity (ln)” value stood at 8.23 ± 0.22.

As for “TTTTTTTCTCACAATCGTACATAAATACATATATAT [XGTACX_site3150]”, the “gcPBM binding intensity (ln)” value amounted to 8.12 ± 0.54.

As to “AATAATCTATATTGTACACACAAAATGGGAAAAAAA [CACACA_site6969]”, the “gcPBM binding intensity (ln)” value is 8.11 ± 0.73.

Consider “TATATGTATGTATGTACACACAAAAAATGGAATATA [CACACA_site3717]”, for which the “gcPBM binding intensity (ln)” value stood at 7.93 ± 0.35.

Turning to “TATAGTTTTGAAAACAAACACACAAAAAAAAAAAAA [CACACA_site1691]”, the “gcPBM binding intensity (ln)” value was found to be 8.07 ± 0.7.

With “ATGATGTCTTTATATTGTACATATATGAAGACGTTA [XGTACX_site7751]”, the “gcPBM binding intensity (ln)” value amounted to 7.79 ± 0.29.

With AATATTGTTCACAAGGTGCTTTTTATTCATACTAAT, the “gcPBM binding intensity (ln)” value is 8.86 ± 0.18.

Take “ATATATAAATATATTTGTACATATAATATGTATTAT [XGTACX_site8820]”: the “gcPBM binding intensity (ln)” value came out at 7.75 ± 0.47.

For the sequence “TATATATATATATATGTGCACTGGACATATTTTTAT [GTGCAC_site9721]”, the “gcPBM binding intensity (ln)” value is 10.09 ± 0.099.

For the sequence “TTTGAAATATATTTAGTGCATATATATTGATTATAA [GTGCAC_site9604]”, the “gcPBM binding intensity (ln)” value is 10.4 ± 0.34.

Regarding AATATTCAATATAAAGTGCATTATTGTGCCCCTAAT, the “gcPBM binding intensity (ln)” value worked out at 11.3 ± 0.64.

Turning to TAAAAAATTAATAAAGTGCATAAATATTACAATATT, the “gcPBM binding intensity (ln)” value came out at 10.3 ± 0.4.

Take ATATTATATCTAATCGTGCACAACTGTACATTTGTC: the “gcPBM binding intensity (ln)” value is 10.5 ± 0.12.

In the case of “TTATAATATTAATGTGCACACAATTAAAATATTATA [CACACA_site2046]”, the “gcPBM binding intensity (ln)” value is 10.6 ± 0.26.

Regarding “ATATAAATACGGTGTGCACACACATAATATATATAT [CACACA_site2271]”, the “gcPBM binding intensity (ln)” value is 9.52 ± 0.26.

“GCTAAAAGTATATGCACACACATATATATGCACATA [CACACA_site1635]”: the “gcPBM binding intensity (ln)” value was found to be 10.3 ± 0.16.

Take “TATATATATTTATGCACACAAAATATATTATATAAT [CACACA_site5955]”: the “gcPBM binding intensity (ln)” value amounted to 9.86 ± 0.38.

With “AATAGTCGTGTGCATACACACCTTAACTATAATATA [CACACA_site6636]”, the “gcPBM binding intensity (ln)” value came to 8.83 ± 0.2.

For “AAAAAATTTTGAAATTGTACATATATAAAAAATATA [XGTACX_site2629]”, the “gcPBM binding intensity (ln)” value was 7.59 ± 0.29.

As for “GCACACATATAATAATGTACATATATATATTTAAAA [XGTACX_site4561]”, the “gcPBM binding intensity (ln)” value is 7.96 ± 0.44.

In the case of “AGCTACAAAAATTAATATATATATGTATAGTTATAC [TGCATGCA_negctrl_site531]”, the “gcPBM binding intensity (ln)” value amounted to 7.38 ± 0.59.

For “AGGCACGTGTTATATACACACATAATCAAATAAACT [CACACA_site7852]”, the “gcPBM binding intensity (ln)” value was 8.11 ± 0.61.

For “ATATATATTATATATAGTACTTTTTTGCGCAAATAT [XGTACX_site6849]”, the “gcPBM binding intensity (ln)” value was 8.08 ± 0.44.

As to “AAGTGCATATTATTCACACATAATAATTGTATACCT [CACACA_site5965]”, the “gcPBM binding intensity (ln)” value worked out at 10.3 ± 0.47.

For the sequence “TTAACAAAATTTTTAACACACAAAAAAAAAAAAAAA [CACACA_site1828]”, the “gcPBM binding intensity (ln)” value was 8.2 ± 0.8.

With TATTGACATATATTAGTGCAATAATGAAATCAAGTA, the “gcPBM binding intensity (ln)” value stood at 10.9 ± 0.43.

TATTTATAAATATGTGTGCACAATTTATTTTATAAT: the “gcPBM binding intensity (ln)” value came out at 11 ± 0.26.

Take GGGATATTTTAAAGGGTGCATATTATTAAAATAATG: the “gcPBM binding intensity (ln)” value amounted to 10.7 ± 0.51.

Take “AAAGAAATAAGGTGCACACATATACATATATATATA [CACACA_site429]”: the “gcPBM binding intensity (ln)” value was found to be 10.3 ± 0.29.

Consider “TTTTTTTTTTTTGTAATACACACCACTATATGTTAT [CACACA_site1844]”, for which the “gcPBM binding intensity (ln)” value came to 8.15 ± 0.73.

In the case of “TATTATTATTGTTGATGTACATTTAATATAATATAT [XGTACX_site4482]”, the “gcPBM binding intensity (ln)” value worked out at 7.7 ± 0.38.

GAAAAGCAGATAAATGTGCACATATATGTTTGTATA: the “gcPBM binding intensity (ln)” value is 9.71 ± 0.43.

For the sequence CATGAGGTATAAAAGGTGCAAATTAATGAGAACATT, the “gcPBM binding intensity (ln)” value turned out to be 11.1 ± 0.36.

Take TTTTTTTTTTTTCACGTGCACTATACATATAAGTAA: the “gcPBM binding intensity (ln)” value came out at 11.1 ± 0.23.

On to ATATATAAATAAATAGTGCATTTTAATATTTAACGT, for which the “gcPBM binding intensity (ln)” value is 10 ± 0.18.

Take TATACGTATTACAGAGTGCAATAAACAGTATATATT: the “gcPBM binding intensity (ln)” value turned out to be 10.9 ± 0.66.

Regarding AGTGTTTTTTATAAAGTGCAATATAAAAACAAAATG, the “gcPBM binding intensity (ln)” value is 11.3 ± 0.75.

Regarding “TCCTTATAAATATATATATAATATATATATATATAT [CACACA_negctrl_site293]”, the “gcPBM binding intensity (ln)” value was found to be 8.86 ± 0.2.

Turning to AATAAATTCATGATAGTGCAAAAATTATTTTTGTTA, the “gcPBM binding intensity (ln)” value came to 9.49 ± 0.028.

As for “ATATAGATCTACACTGCACACATTTTTAACACTGCT [CACACA_site1882]”, the “gcPBM binding intensity (ln)” value amounted to 9.04 ± 0.5.

On to “GTTTATGTATTATTATGTACGTATCATAATATATAT [XGTACX_site2385]”, for which the “gcPBM binding intensity (ln)” value was found to be 8.28 ± 0.38.

On to “GTATTCATGCTAAAGGTGCAATAATTTTTATAATAA [GTGCAC_site9603]”, for which the “gcPBM binding intensity (ln)” value is 11.5 ± 0.61.

As for “TTGTTAATAAAAATATTGGAAAGTTTATAAAATTTT [CACACA_negctrl_site1487]”, the “gcPBM binding intensity (ln)” value is 7.53 ± 0.52.

Consider “TATATATATTCTTTAAAACACACGTAAAGAAGAATT [CACACA_site2718]”, for which the “gcPBM binding intensity (ln)” value was determined as 7.94 ± 0.62.
